# Inconclusive results are not listed. Where a call stands in place of a potency, no number is given. A number with no mark means an inactive call. Activity calls are given as the source filed them. Calls follow the shape of the dose curve; as a rule, active = well fitted curve in the direction sought with a large enough effect in the repeat runs; inconclusive = weak or mixed curves; inactive = no such curve, though single readings can be large; an effect the other way counts as inactive or inconclusive.
# Experiments:
# [1] = target: Cytochrome P450 2D6 (Homo sapiens) (UniProt P10635); assay: Cytochrome P450 Family 2 Subfamily D Member 6 (CYP2D6) small molecule antagonists: luciferase reporter qHTS assay (AID 1671196); also: nearly all actives have a fitted effect of over 50% in size; as to activity change, negative = inhibition: series mostly up to about 120 µM
# Chain of Cytochrome P450 2D6 (Homo sapiens) (P10635 whole entry, looked up): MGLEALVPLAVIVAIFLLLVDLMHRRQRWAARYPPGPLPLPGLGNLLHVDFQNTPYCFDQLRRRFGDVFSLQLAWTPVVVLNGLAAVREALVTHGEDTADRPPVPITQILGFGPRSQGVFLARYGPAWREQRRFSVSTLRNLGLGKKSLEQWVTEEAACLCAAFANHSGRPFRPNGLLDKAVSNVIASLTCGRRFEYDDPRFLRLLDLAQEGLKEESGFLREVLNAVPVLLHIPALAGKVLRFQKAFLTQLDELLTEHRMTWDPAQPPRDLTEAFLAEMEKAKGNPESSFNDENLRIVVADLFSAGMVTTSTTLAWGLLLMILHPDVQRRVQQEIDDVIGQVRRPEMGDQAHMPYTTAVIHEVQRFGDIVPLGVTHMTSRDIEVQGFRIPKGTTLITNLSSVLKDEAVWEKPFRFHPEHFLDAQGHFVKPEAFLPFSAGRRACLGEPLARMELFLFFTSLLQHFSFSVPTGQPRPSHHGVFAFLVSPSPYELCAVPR
# In short: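 Luminescence (RLU), read 20 min after detection reagent, indicated CYP2D6 conversion of proluciferin to luciferin during a 1 h NADPH-dependent reaction at room temperature.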
# [2] = target: Cytochrome P450 2C9 (Homo sapiens) (UniProt P11712); assay: Cytochrome P450 Family 2 Subfamily C Member 9 (CYP2C9) small molecule antagonists: luciferase reporter qHTS assay (AID 1671198); also: nearly all actives have a fitted effect of over 50% in size; as to activity change, negative = inhibition: series mostly up to about 120 µM
# Chain of Cytochrome P450 2C9 (Homo sapiens) (P11712 whole entry, looked up): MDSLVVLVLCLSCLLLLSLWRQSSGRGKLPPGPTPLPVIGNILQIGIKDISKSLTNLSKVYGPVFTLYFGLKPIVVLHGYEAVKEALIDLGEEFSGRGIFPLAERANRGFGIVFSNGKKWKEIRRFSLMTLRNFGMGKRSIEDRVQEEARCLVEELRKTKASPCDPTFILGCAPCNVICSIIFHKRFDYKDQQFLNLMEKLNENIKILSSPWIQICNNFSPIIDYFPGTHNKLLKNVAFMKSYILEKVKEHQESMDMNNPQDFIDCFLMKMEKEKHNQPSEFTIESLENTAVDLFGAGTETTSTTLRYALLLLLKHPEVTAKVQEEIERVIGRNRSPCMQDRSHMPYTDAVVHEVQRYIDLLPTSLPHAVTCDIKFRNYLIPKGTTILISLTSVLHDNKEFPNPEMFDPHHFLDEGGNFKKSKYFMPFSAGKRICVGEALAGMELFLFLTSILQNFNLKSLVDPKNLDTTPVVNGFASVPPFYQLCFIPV
# In short: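 CYP2C9 activity was measured with a P450-Glo proluciferin substrate. Enzyme–substrate mix was held with compound for 10 min at room temperature, then NADPH regeneration solution was added for 1 h at 37C. Luciferin product was read as luminescence.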
# [3] = target: Cytochrome P450 1A2 (Homo sapiens) (UniProt P05177); assay: Cytochrome P450 Family 1 Subfamily A Member 2 (CYP1A2) small molecule antagonists: luciferase reporter qHTS assay (AID 1671199); also: nearly all actives have a fitted effect of over 50% in size; as to activity change, negative = inhibition: series mostly up to about 120 µM
# Chain of Cytochrome P450 1A2 (Homo sapiens) (P05177 whole entry, looked up): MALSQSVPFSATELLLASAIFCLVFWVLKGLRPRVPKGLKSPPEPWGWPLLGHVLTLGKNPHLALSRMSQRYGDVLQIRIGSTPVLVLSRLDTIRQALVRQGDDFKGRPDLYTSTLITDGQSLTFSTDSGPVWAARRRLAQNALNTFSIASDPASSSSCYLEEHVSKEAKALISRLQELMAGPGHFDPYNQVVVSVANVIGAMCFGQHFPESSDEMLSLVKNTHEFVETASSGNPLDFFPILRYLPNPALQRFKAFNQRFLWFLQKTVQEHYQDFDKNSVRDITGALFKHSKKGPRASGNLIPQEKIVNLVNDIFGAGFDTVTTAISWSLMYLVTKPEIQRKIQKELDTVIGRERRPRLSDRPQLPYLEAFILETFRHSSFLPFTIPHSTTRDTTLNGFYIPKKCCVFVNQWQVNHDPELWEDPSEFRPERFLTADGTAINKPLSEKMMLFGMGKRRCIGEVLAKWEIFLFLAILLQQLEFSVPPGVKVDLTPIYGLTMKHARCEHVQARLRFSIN
# In short: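 CYP1A2 turnover of a luminogenic substrate was quantified after 1 h with NADPH regeneration at room temperature. Furafylline served as positive control.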
# [4] = target: Voltage-gated inwardly rectifying potassium channel KCNH2 (Homo sapiens) (UniProt Q12809); assay: Human Ether-a-go-go-Related Gene (hERG) channel small molecule antagonists: fluorescence cell-based qHTS assay (AID 1671200); also: nearly all actives have a fitted effect of over 50% in size;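 as to activity change, negative = inhibition: hERG-expressing U2OS cells given a thallium stimulus after FluxOR II dye loading; series mostly up to about 77 µM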
# Chain of Voltage-gated inwardly rectifying potassium channel KCNH2 (Homo sapiens) (Q12809 whole entry, looked up): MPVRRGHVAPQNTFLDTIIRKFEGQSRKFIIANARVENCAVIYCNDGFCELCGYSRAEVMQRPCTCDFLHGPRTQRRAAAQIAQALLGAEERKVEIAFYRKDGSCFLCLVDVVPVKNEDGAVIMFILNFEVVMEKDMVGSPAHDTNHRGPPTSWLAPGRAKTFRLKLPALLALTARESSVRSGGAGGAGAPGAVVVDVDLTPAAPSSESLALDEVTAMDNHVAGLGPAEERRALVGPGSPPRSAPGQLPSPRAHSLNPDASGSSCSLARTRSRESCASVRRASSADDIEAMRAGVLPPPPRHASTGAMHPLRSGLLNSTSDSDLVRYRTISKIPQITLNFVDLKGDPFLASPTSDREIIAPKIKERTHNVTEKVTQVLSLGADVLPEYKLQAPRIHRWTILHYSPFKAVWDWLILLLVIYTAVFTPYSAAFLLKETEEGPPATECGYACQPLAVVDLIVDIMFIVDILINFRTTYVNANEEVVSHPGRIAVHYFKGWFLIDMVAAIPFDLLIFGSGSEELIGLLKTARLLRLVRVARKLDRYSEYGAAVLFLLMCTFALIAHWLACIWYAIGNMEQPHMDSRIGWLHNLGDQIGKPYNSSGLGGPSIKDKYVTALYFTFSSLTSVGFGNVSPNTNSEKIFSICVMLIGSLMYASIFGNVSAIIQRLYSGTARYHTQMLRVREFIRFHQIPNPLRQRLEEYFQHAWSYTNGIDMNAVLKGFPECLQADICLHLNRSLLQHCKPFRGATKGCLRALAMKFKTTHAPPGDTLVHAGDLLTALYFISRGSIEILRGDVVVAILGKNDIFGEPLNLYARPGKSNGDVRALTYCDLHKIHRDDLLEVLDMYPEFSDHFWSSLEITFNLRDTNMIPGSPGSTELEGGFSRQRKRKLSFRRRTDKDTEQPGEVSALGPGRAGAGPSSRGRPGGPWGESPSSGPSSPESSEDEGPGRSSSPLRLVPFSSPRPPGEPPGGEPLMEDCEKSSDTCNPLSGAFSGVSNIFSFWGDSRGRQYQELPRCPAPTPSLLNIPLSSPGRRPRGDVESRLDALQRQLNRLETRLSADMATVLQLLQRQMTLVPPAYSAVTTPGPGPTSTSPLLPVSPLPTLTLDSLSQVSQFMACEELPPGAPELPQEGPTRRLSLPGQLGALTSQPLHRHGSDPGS
# In short: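 Channel function was assessed by thallium flux. Cells seeded the previous day and kept at 37 C took up FluxOR II dye over 1 h in the dark at room temperature, then sat another 10 min before stimulation.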
# [5] = target: Cytochrome P450 3A4 (Homo sapiens) (UniProt P08684); assay: Cytochrome P450 Family 3 Subfamily A Member 4 (CYP3A4) small molecule antagonists: luciferase reporter qHTS assay (AID 1671201); also: nearly all actives have a fitted effect of over 50% in size; as to activity change, negative = inhibition: series mostly up to about 120 µM
# Chain of Cytochrome P450 3A4 (Homo sapiens) (P08684 whole entry, looked up): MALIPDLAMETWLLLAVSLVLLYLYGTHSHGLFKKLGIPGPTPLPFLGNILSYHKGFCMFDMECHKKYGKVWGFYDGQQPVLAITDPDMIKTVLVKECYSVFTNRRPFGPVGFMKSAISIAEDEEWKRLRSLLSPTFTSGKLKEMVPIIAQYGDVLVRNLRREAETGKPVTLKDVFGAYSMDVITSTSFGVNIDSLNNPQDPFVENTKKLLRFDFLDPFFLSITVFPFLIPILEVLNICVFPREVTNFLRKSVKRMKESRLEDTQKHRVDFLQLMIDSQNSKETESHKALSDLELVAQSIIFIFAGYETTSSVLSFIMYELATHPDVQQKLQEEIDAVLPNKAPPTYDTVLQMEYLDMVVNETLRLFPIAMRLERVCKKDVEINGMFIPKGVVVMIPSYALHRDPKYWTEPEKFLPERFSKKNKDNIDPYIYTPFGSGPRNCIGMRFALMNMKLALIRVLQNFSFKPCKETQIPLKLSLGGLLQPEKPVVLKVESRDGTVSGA
# In short: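 Compounds in DMSO were pin-transferred onto CYP3A4 enzyme-substrate mix and held 10 min at room temperature. NADPH regenerating solution started the reaction for 1 h; luciferin detection reagent stopped it, and luminescence was read after 20 min.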
# [6] = target: Cytochrome P450 2C19 (Homo sapiens) (UniProt P33261); assay: Cytochrome P450 Family 2 Subfamily C Member 19 (CYP2C19) small molecule antagonists: luciferase reporter qHTS assay (AID 1671197); also: nearly all actives have a fitted effect of over 65% in size; as to activity change, negative = inhibition: series mostly up to about 120 µM
# Chain of Cytochrome P450 2C19 (Homo sapiens) (P33261 whole entry, looked up): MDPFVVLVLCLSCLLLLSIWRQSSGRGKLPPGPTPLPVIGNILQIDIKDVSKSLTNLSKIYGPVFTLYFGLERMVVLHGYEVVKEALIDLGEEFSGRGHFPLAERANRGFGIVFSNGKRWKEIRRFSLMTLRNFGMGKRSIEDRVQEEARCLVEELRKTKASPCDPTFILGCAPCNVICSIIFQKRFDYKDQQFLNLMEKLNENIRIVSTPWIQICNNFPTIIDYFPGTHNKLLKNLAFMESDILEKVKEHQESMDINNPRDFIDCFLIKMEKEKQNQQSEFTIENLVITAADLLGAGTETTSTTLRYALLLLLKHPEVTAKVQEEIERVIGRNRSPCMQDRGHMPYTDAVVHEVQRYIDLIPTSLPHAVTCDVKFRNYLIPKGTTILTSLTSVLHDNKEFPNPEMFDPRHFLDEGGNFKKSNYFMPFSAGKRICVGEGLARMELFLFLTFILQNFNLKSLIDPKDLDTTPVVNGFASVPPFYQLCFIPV
# In short: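 Luminescent readout of CYP2C19 activity: luciferin product detected 20 min after adding detection reagent. Before that, compound and enzyme-substrate mix preincubated 10 min at room temperature; NADPH-regenerating system started a 1 h, 37C reaction. Ketoconazole as positive control.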
# Potency is read from the fitted curve at half-maximal effect.
smiles,measurement,setting,value
Cc1c(-c2cccnc2)c2ccccc2n1CCCCC(=O)O,Potency,[1],inactive
same,Potency,[2],31.7 µM (active)
same,Potency,[3],31.7 µM (active)
same,Potency,[4],inactive
same,Potency,[5],5.03 µM (active)
Oc1ccc(Oc2ccccc2)cc1,Potency,[1],26.8 µM (active)
same,Potency,[2],26.8 µM (active)
same,Potency,[4],inactive
same,Potency,[5],inactive
C[C@]12CCC(=O)C=C1[C@@H]1C[C@@H]1[C@H]1[C@@H]3[C@@H]4C[C@@H]4[C@@]4(CCC(=O)O4)[C@@]3(C)CC[C@@H]12,Potency,[1],inactive
same,Potency,[3],inactive
same,Potency,[4],inactive
same,Potency,[5],inactive
CCCCCCCCCCCCCCCCC(=O)O,Potency,[1],inactive
same,Potency,[2],inactive
same,Potency,[3],inactive
same,Potency,[4],inactive
same,Potency,[5],inactive
CC(C)=CCCC(C)C=O (stereo unspecified),Potency,[1],inactive
same,Potency,[3],inactive
same,Potency,[4],inactive
same,Potency,[5],35.6 µM (active)
O=C(O)c1ccc2c(c1)nc(C(=O)NC1CCN(C3CC3)CC1)n2Cc1cc(-c2ccc(Cl)s2)on1,"activity change, negative = inhibition",[6],14.2% [at 23.6 µM]
same,"activity change, negative = inhibition",[2],-6.17% [at 23.6 µM]
same,"activity change, negative = inhibition",[3],0.996% [at 23.6 µM]
same,"activity change, negative = inhibition",[4],-1.6% [at 15.8 µM]
CC(C)(C)c1cc(C=O)cc(C(C)(C)C)c1O,Potency,[1],inactive
same,Potency,[3],inactive
same,Potency,[4],inactive
same,Potency,[5],inactive
CCCCCCCCCCCCSC#N,Potency,[1],inactive
same,Potency,[3],7.96 µM (active)
same,Potency,[4],inactive
same,Potency,[5],inactive
CCCCCO,Potency,[1],inactive
same,Potency,[2],inactive
same,Potency,[4],inactive
same,Potency,[5],inactive
Oc1ccc(CCNCCCCCCNCCc2ccccc2)cc1O,Potency,[1],15.5 µM (active)
same,Potency,[3],inactive
same,Potency,[4],inactive
same,Potency,[5],inactive
O=C(Cl)c1ccc(F)c(Cl)c1,Potency,[6],inactive
same,Potency,[2],inactive
same,Potency,[3],inactive
same,Potency,[4],inactive
CC(=O)S[C@H](C(=O)N[C@H]1Cc2ccccc2[C@H]2CCC[C@@H](C(=O)O)N2C1=O)C(C)C,Potency,[1],inactive
same,Potency,[3],inactive
same,Potency,[4],inactive
CCCCCCOC(=O)c1ccccc1,Potency,[1],inactive
same,Potency,[2],inactive
same,Potency,[3],20 µM (active)
same,Potency,[4],inactive
same,Potency,[5],inactive
O=C(Nc1ccc2c(c1)Cc1ccccc1-2)C(F)(F)F,Potency,[6],17.8 µM (active)
same,Potency,[2],5.03 µM (active)
same,Potency,[3],3.56 µM (active)
same,Potency,[4],inactive
CCn1nc(Cc2ccccc2)cc1C1CCN(C[C@H]2C[C@H](N(C)[C@@H](C(=O)O)C(C)C)C[C@@H]2c2cccc(F)c2)CC1,Potency,[1],35.6 µM (active)
same,Potency,[4],13.8 µM (active)
CCCCCCCCCC(C)C=O (stereo unspecified),Potency,[1],inactive
same,Potency,[2],44.8 µM (active)
same,Potency,[4],inactive
same,Potency,[5],inactive
Cc1nc2sccn2c(=O)c1CCN1CCC(=C(c2ccc(F)cc2)c2ccc(F)cc2)CC1,Potency,[1],15.5 µM (active)
same,Potency,[3],inactive
same,Potency,[4],0.213 µM (active)
same,Potency,[5],inactive
CC1(C)CC(O)CC(C)(C)N1[O],Potency,[1],inactive
same,Potency,[2],inactive
same,Potency,[3],inactive
same,Potency,[4],inactive
same,Potency,[5],inactive
CCc1cnc(C(=O)O)c(C(=O)O)c1,Potency,[1],inactive
same,Potency,[3],inactive
same,Potency,[4],inactive
same,Potency,[5],inactive
CC1(COc2ccc(CC3SC(=O)NC3=O)cc2)CCCCC1 (stereo unspecified),Potency,[1],inactive
same,Potency,[3],inactive
same,Potency,[4],inactive
CC(C)=CCC/C(C)=C/C=N/O,Potency,[1],35.6 µM (active)
same,Potency,[2],39.9 µM (active)
same,Potency,[3],39.9 µM (active)
same,Potency,[4],inactive
same,Potency,[5],28.3 µM (active)
O=C(O)COCC(=O)O,Potency,[1],inactive
same,Potency,[3],inactive
same,Potency,[4],inactive
same,Potency,[5],inactive
CC(C)Cc1nccs1,Potency,[1],12.9 µM (active)
same,Potency,[4],inactive
C[C@H](CN1CCCC1)C(=O)c1ccc(C(F)(F)F)cc1,Potency,[1],1.55 µM (active)
same,Potency,[2],inactive
same,Potency,[4],inactive
same,Potency,[5],inactive
Cc1cc(C)c(C)c(O)c1,Potency,[1],inactive
same,Potency,[2],inactive
same,Potency,[3],31.7 µM (active)
same,Potency,[4],inactive
same,Potency,[5],inactive
O=C(C1CCCCC1)N1CC(=O)N2CCCc3ccccc3C2C1 (stereo unspecified),Potency,[6],4.9 µM (active)
same,Potency,[2],13.8 µM (active)
same,Potency,[3],inactive
same,Potency,[4],inactive
O=C1c2ccccc2C(=O)C1c1ccc2cc(S(=O)(=O)O)cc(S(=O)(=O)O)c2n1,Potency,[1],inactive
same,Potency,[3],43.2 µM (active)
same,Potency,[4],inactive
same,Potency,[5],inactive
Cc1cc(SC2=C(O)C[C@@](CCc3ccc(N)cc3)(C(C)C)OC2=O)c(C(C)(C)C)cc1CO,Potency,[1],inactive
same,Potency,[3],inactive
same,Potency,[4],inactive
O=[N+]([O-])c1cccc(I)c1,Potency,[1],inactive
same,Potency,[2],inactive
same,Potency,[3],31.6 µM (active)
same,Potency,[4],inactive
same,Potency,[5],inactive
CCOC(C)OCC,Potency,[1],inactive
same,Potency,[2],inactive
same,Potency,[3],inactive
same,Potency,[4],inactive
same,Potency,[5],inactive
